GASC-1 inh: human JMJD2C demethylase inhibition; GST-JMJD2C(1-420) H3K9me3 demethylation, DELFIA europium; inhibition, % at 2.35 µM; hit rate 0.069% among 330,000; AID 2099;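 active means more than half of a compound's replicate wells show inhibition beyond 50%, single wells judged on their own value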;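 further: signal counts dimethyl H3K9 product captured on neutravidin plate; 0% = median of DMSO wells and 100% = 0.3 times that DMSO median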
Target sequence (Q9H3R0 1-420 limits assumed): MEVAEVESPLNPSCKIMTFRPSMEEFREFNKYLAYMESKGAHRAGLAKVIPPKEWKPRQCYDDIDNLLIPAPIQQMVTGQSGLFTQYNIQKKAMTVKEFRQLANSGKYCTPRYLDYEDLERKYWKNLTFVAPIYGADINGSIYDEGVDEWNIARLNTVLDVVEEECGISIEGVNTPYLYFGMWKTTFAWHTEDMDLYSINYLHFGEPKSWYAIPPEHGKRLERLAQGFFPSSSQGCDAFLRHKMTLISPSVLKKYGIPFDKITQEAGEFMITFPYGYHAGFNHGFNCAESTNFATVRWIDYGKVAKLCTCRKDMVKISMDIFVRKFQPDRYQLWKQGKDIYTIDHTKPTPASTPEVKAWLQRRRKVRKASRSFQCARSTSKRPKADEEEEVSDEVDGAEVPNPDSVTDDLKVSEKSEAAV
VLA-4 inh: inhibition in a human VLA-4 binding assay. VLA-4 expressing cells, ligand binding flow cytometry. inhibition, % (about 7 µM as worked out from the volumes in the protocol). hit rate 0.2% among 330,000. AID 2557; in the data active means inhibition above about 50%
GPR7 antagonist: antagonists of human GPR7 (neuropeptides B/W receptor 1) | hit rate 1.1% among 290,000 | inhibition, % at 4.4 µM | GPR7-expressing cells, fluorescence antagonist assay; in the data active means inhibition above about 16%, passing the limit was not always enough;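 further: cells stimulated with the agonist NPW; 0% = agonist with vehicle and 100% = vehicle without agonist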
pCIP destab: compounds decreasing mouse p/CIP protein stability; Q05BA5; F442A p/CIP-EGFP cells, EGFP fluorescence, 16 h; decrease of EGFP signal, % at 10 µM; hit rate 0.01% among 290,000;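 active means EGFP signal decrease of at least 30% at 10 µM or well 3 SD below plate mean, unless failing retest; inactive means the rest, including hits failing retest or dose response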
GPR7 antag cf: confirmation of human GPR7 antagonists. hit rate 52% among 2,400. GPR7-expressing cells, calcium fluorescence antagonist mode. AID 1952. shares compounds with GPR7 antagonist. inhibition, % at 4.4 µM; in the data active means inhibition above about 24%;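 further: stimulated with the GPR7 agonist NPW; 0% = agonist plus vehicle and 100% = vehicle alone without agonist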
MCHR1 antagonist: MCHR1 (human) antagonism in GPR7 counter-screen; MCHR1-expressing cells, fluorescence antagonist assay; shares compounds with GPR7 antagonist; hit rate 62% among 2,400; inhibition, % at 4.4 µM; in the data active means inhibition above about 22%;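 further: 0% = vehicle with agonist and 100% = vehicle without agonist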
Active calls of the source: *; ! = not active in a repeat. Hits are enriched below; roughly 1.2% of the tested compounds scored in any of these assays.

Results for O=C(N=C1SC2CS(=O)(=O)CC2N1Cc1ccc(F)cc1)C1CCCO1 (stereo not drawn) ?
GASC-1 inh: inconclusive; VLA-4 inh: 5.0; GPR7 antagonist: -8.2; pCIP destab: 3.9

Results for Cc1ccc(S(=O)(=O)N/N=C/c2ccc(C(=O)O)cc2)cc1 ?
GASC-1 inh: -5.6; VLA-4 inh: -10.4; GPR7 antagonist: 8.0; pCIP destab: -2.4

Results for CCCN(CC(=O)Nc1ccccc1C)C(=O)c1ccc(S(=O)(=O)N2CCCCCC2)cc1 ?
GASC-1 inh: 14.3; VLA-4 inh: 12.3; GPR7 antagonist: -6.0; pCIP destab: 6.1

How did Fc1ccc(-c2csc(Nc3ccccn3)n2)cc1 do in these assays?
GASC-1 inh: 34.0; VLA-4 inh: -0.1; GPR7 antagonist: -10.7; pCIP destab: -5.8

Results for O=C(NCc1cccc(C(F)(F)F)c1)c1ccc(=O)[nH]c1 ?
GASC-1 inh: -1.7; VLA-4 inh: 1.0; GPR7 antagonist: -2.8; pCIP destab: 2.1

What do the screens show for `CN(C)CCCN1c2ccccc2Sc2ccc(Cl)cc21`?
GASC-1 inh: -10.9; VLA-4 inh: 17.7; GPR7 antagonist: 34.6*!; pCIP destab: -3.4; GPR7 antag cf: 45.6*; MCHR1 antagonist: 56.8*

How did O=[N+]([O-])c1ccc(CNCc2cc(Cl)ccc2O)cc1 do in these assays?
GASC-1 inh: 6.2; VLA-4 inh: 37.4

How did COc1ccc(C2C(Oc3ccccc3C)C(=O)N2Cc2ccc(F)cc2)cc1OC (stereo not drawn) do in these assays?
GASC-1 inh: -0.1; VLA-4 inh: -2.5; GPR7 antagonist: 27.9*; pCIP destab: -3.7; GPR7 antag cf: 15.6; MCHR1 antagonist: 20.0

What do the screens show for `O=C(Nc1cccnc1)c1cc(-c2ccccc2O)on1`?
GASC-1 inh: -7.0; VLA-4 inh: -6.0; GPR7 antagonist: 38.5*; pCIP destab: -6.6; GPR7 antag cf: 40.4*; MCHR1 antagonist: 43.3*

How did CCOC(=O)c1[nH]c(C)c(C(=O)N2CCN(c3ccccc3)CC2)c1C do in these assays?
GASC-1 inh: 0.0; VLA-4 inh: 10.2; GPR7 antagonist: -3.8; pCIP destab: -7.5

What do the screens show for `COc1ccc(N2CCN(C(=O)c3ccc(CNS(=O)(=O)c4ccc(C)cc4)cc3)CC2)cc1`?
GASC-1 inh: -4.7; VLA-4 inh: 4.1; GPR7 antagonist: 6.7; pCIP destab: -9.1

What do the screens show for `CS(=O)(=O)c1ccc(C(=O)OCc2nnc(-c3ccc(Cl)cc3)o2)cc1[N+](=O)[O-]`?
GASC-1 inh: 39.4; VLA-4 inh: 11.8; GPR7 antagonist: 35.2*; pCIP destab: 7.2; GPR7 antag cf: 87.7*; MCHR1 antagonist: 77.9*

Results for O=C(CCN1C(=O)c2ccccc2C1=O)Nc1ccc2c(c1)OCCO2 ?
GASC-1 inh: -2.1; VLA-4 inh: 0.5; GPR7 antagonist: 23.0*; pCIP destab: 0.5; GPR7 antag cf: 0.2; MCHR1 antagonist: -1.4

What do the screens show for `O[C@@H](c1cc(C(F)(F)F)nc2c(C(F)(F)F)cccc12)[C@H]1CCCCN1`?
GASC-1 inh: -34.5; VLA-4 inh: 43.6

What do the screens show for `COC(=O)N(NC(=O)C(O)(c1ccccc1)c1ccccc1)c1ccccc1`?
GASC-1 inh: -22.7; VLA-4 inh: 25.0; GPR7 antagonist: 26.0*; pCIP destab: -7.2; GPR7 antag cf: 16.7; MCHR1 antagonist: 26.6*

What do the screens show for `c1ccc(-c2cn(-c3ccccc3)c3[n+]2CCS3)cc1`?
GASC-1 inh: 7.7; VLA-4 inh: -0.9; GPR7 antagonist: -7.5; pCIP destab: 15.0

How did CCOC(=O)Cn1c(=O)oc2cc(S(=O)(=O)Nc3ccc(F)cc3)ccc21 do in these assays?
GASC-1 inh: 1.9; VLA-4 inh: -27.7; GPR7 antagonist: 25.0*; pCIP destab: -18.4; GPR7 antag cf: 41.6*; MCHR1 antagonist: 36.8*

Results for Cc1cc(C(=O)N[C@H](c2ccccc2)[C@@]2(C)C[C@@H]2[C@@H](C)C(=O)Nc2ccc3ccccc3c2)no1 ?
GASC-1 inh: -15.5; VLA-4 inh: 1.3; GPR7 antagonist: 29.3*; pCIP destab: -0.9; GPR7 antag cf: 46.0*; MCHR1 antagonist: 63.6*

What do the screens show for `COc1ccc(NC(=O)CSc2nnc(NC(=O)C3CC3)s2)cc1OC`?
GASC-1 inh: 4.7; VLA-4 inh: -12.7; GPR7 antagonist: -10.0; pCIP destab: 20.0

Results for COc1ccccc1CNCC(O)(c1ccc(Cl)cc1)c1ccc(Cl)cc1 ?
GASC-1 inh: -2.1; VLA-4 inh: 12.3; GPR7 antagonist: 27.5*; pCIP destab: -20.7; GPR7 antag cf: 46.8*; MCHR1 antagonist: 33.4*

How did O=C(c1cccc(NC2=NC3CS(=O)(=O)CC3S2)c1)N1CCN(c2ccc(F)cc2)CC1 (stereo not drawn) do in these assays?
GASC-1 inh: 23.3; VLA-4 inh: -6.7; GPR7 antagonist: 1.6; pCIP destab: -4.5

Results for OC(CNCc1ccccc1F)(c1ccc(F)cc1)c1ccc(F)cc1 ?
GASC-1 inh: -0.2; VLA-4 inh: 0.2; GPR7 antagonist: 9.1; pCIP destab: 1.9

What do the screens show for `Cc1onc(-c2ccccc2)c1C(=O)OCC(=O)NC(C)c1ccc(Cl)cc1` (stereo not drawn)?
GASC-1 inh: 4.9; VLA-4 inh: 10.5

What do the screens show for `O=C(Nc1ccc(-n2nncc2-c2ccco2)cc1)c1cccc(F)c1`?
GASC-1 inh: 17.1; VLA-4 inh: 6.7; GPR7 antagonist: 39.2*; pCIP destab: 0.7; GPR7 antag cf: 62.2*; MCHR1 antagonist: 48.8*

What do the screens show for `CC1CN(S(=O)(=O)c2ccc(CN3C(=O)c4cccnc4C3=O)cc2)c2ccccc2O1` (stereo not drawn)?
GASC-1 inh: -1.3; VLA-4 inh: -1.4; GPR7 antagonist: -6.3; pCIP destab: 9.2

How did COc1cccc(-c2nc(=S)c3c(n2CCCO)CCCC3)c1 do in these assays?
GASC-1 inh: -8.3; VLA-4 inh: -14.5; GPR7 antagonist: -5.6; pCIP destab: -2.9

What do the screens show for `O=C1c2ccccc2NC(c2ccccn2)N1c1ccccc1F` (stereo not drawn)?
GASC-1 inh: 15.2; VLA-4 inh: 22.5; GPR7 antagonist: -15.4; pCIP destab: -26.3

How did Nc1nc2ccccc2n1CCN1CCCC1 do in these assays?
GASC-1 inh: 21.8; VLA-4 inh: -8.5; GPR7 antagonist: 33.4*; pCIP destab: 4.3; GPR7 antag cf: -8.2; MCHR1 antagonist: 2.3

How did COc1cccc(-n2nnc3c(=O)n(CC(=O)OCc4ccccc4)cnc32)c1 do in these assays?
GASC-1 inh: -1.3; VLA-4 inh: -1.1; GPR7 antagonist: -3.9; pCIP destab: -10.4

What do the screens show for `Cc1ccc(N(C)S(=O)(=O)c2ccc(-c3cnc(C4CC4)o3)cc2)cc1`?
GASC-1 inh: -14.2; VLA-4 inh: 20.6; GPR7 antagonist: 36.6*; pCIP destab: -9.8; GPR7 antag cf: 15.8; MCHR1 antagonist: 36.7*
